Experimental data taken from PubChem BioAssay AID1159580 (chemical genetic matrix, 2015).
The campaign covered roughly 5,500 compounds. About 2,000 (36%) were called active. Another 18% or so got no clear call; they are omitted. Cut-off read from the data, not from the text of the source: active = normalized growth mostly below about 0.91 (no sharp cut-off); inconclusive = no clear call, values can overlap the other calls; inactive = mostly above about 0.92. This is one part of the list.

Experiment: chemical genetic growth profiling, strain panel (AID 1159580);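 note: tested at 20 µM; growth read once vehicle control cultures reached saturation at 30 °C; 1 = growth at the plate median or of vehicle wells; lower values mean less growth of the strain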
Details: growth OD

Measured: normalized growth

CC(C)CCCC(C)C1CCC2C3CC[C@H]4CCCC[C@]4(C)C3CC[C@]12C (some centres not stated)
inactive: S. cerevisiae deletion strains, locus YJR075W, strain HOC1, stronger effect = lower value 0.965 | S. cerevisiae deletion strains, locus YKL009W, strain mrt4, stronger effect = lower value 1.01 | S. cerevisiae deletion strains, locus YKL068W, stronger effect = lower value 0.993 | S. cerevisiae deletion strains, locus YKL085W, strain MDH1 (second series), stronger effect = lower value 1.02 | S. cerevisiae deletion strains, locus YKL085W, strain MDH1, stronger effect = lower value 1.02 | S. cerevisiae deletion strains, locus YKL160W, strain elf1, stronger effect = lower value 0.998 | S. cerevisiae deletion strains, locus YKL190W, strain CNB1, stronger effect = lower value 0.98 | S. cerevisiae deletion strains, locus YKR001C, strain vps1, stronger effect = lower value 0.996 | S. cerevisiae deletion strains, locus YKR026C, strain gcn3, stronger effect = lower value 0.998 | S. cerevisiae deletion strains, locus YKR091W, strain srl3, stronger effect = lower value 1.02 | S. cerevisiae deletion strains, locus YLL001W, strain dnm1, stronger effect = lower value 1.02 | S. cerevisiae deletion strains, locus YLL026W, stronger effect = lower value 1.02 | S. cerevisiae deletion strains, locus YLL041C, strain sdh2, stronger effect = lower value 1.01 | S. cerevisiae deletion strains, locus YLR027C, strain aat2, stronger effect = lower value 1.01 | S. cerevisiae deletion strains, locus YLR039C, strain RIC1, stronger effect = lower value 0.951 | S. cerevisiae deletion strains, locus YLR058C, strain SHM2, stronger effect = lower value 0.967 | S. cerevisiae deletion strains, locus YLR102C, strain apc9, stronger effect = lower value 0.977 | S. cerevisiae deletion strains, locus YLR113W, strain HOG1, stronger effect = lower value 1.03 | S. cerevisiae deletion strains, locus YLR221C, strain rsa3, stronger effect = lower value 1.02 | S. cerevisiae deletion strains, locus YLR258W, strain gsy2, stronger effect = lower value 1.02 | S. cerevisiae deletion strains, locus YLR262C, strain YPT6 (second series), stronger effect = lower value 1.02 | S. cerevisiae deletion strains, locus YLR262C, strain YPT6, stronger effect = lower value 0.945 | S. cerevisiae deletion strains, locus YLR268W, strain sec22, stronger effect = lower value 0.966 | S. cerevisiae deletion strains, locus YLR320W, strain mms22, stronger effect = lower value 1.02 | S. cerevisiae deletion strains, locus YLR330W, strain CHS5, stronger effect = lower value 0.999 | S. cerevisiae deletion strains, locus YLR342W, strain FKS1 (second series), stronger effect = lower value 1.04 | S. cerevisiae deletion strains, locus YLR342W, strain FKS1, stronger effect = lower value 1.02 | S. cerevisiae deletion strains, locus YLR357W, strain rsc2, stronger effect = lower value 1.04 | S. cerevisiae deletion strains, locus YLR370C, strain arc18, stronger effect = lower value 1.02 | S. cerevisiae deletion strains, locus YLR371W, strain rom2, stronger effect = lower value 0.998 | S. cerevisiae deletion strains, locus YLR384C, strain iki3, stronger effect = lower value 1.02 | S. cerevisiae deletion strains, locus YLR418C, strain cdc73, stronger effect = lower value 0.952 | S. cerevisiae deletion strains, locus YML016C, strain PPZ1, stronger effect = lower value 0.986 | S. cerevisiae deletion strains, locus YML032C, strain rad52, stronger effect = lower value 1 | S. cerevisiae deletion strains, locus YML120C, strain ndi1, stronger effect = lower value 1.02 | S. cerevisiae deletion strains, locus YML124C, strain tub3, stronger effect = lower value 1 | S. cerevisiae deletion strains, locus YMR058W, strain fet3, stronger effect = lower value 1.01 | S. cerevisiae deletion strains, locus YMR078C, strain ctf18, stronger effect = lower value 0.99 | S. cerevisiae deletion strains, locus YMR125W, strain sto1, stronger effect = lower value 1.03 | S. cerevisiae deletion strains, locus YMR129W, stronger effect = lower value 1.02 | S. cerevisiae deletion strains, locus YMR205C, strain PFK2, stronger effect = lower value 1.04 | S. cerevisiae deletion strains, locus YMR223W, strain ubp8, stronger effect = lower value 1 | S. cerevisiae deletion strains, locus YMR231W, strain pep5, stronger effect = lower value 1.02 | S. cerevisiae deletion strains, locus YMR263W, strain SAP30, stronger effect = lower value 0.949 | S. cerevisiae deletion strains, locus YMR307W, strain GAS1, stronger effect = lower value 1.07 | S. cerevisiae deletion strains, locus YNL067W, strain RPL9B, stronger effect = lower value 0.953 | S. cerevisiae deletion strains, locus YNL071W, strain lat1, stronger effect = lower value 1.01 | S. cerevisiae deletion strains, locus YNL128W, strain TEP1, stronger effect = lower value 0.941 | S. cerevisiae deletion strains, locus YNL153C, strain GIM3, stronger effect = lower value 0.962 | S. cerevisiae deletion strains, locus YNL183C, strain NPR1, stronger effect = lower value 0.922 | S. cerevisiae deletion strains, locus YNL209W, strain ssb2, stronger effect = lower value 1.02 | S. cerevisiae deletion strains, locus YNL233W, strain BNI4, stronger effect = lower value 0.983 | S. cerevisiae deletion strains, locus YNL248C, strain rpa49, stronger effect = lower value 0.992 | S. cerevisiae deletion strains, locus YNL250W, strain rad50, stronger effect = lower value 0.986 | S. cerevisiae deletion strains, locus YNL271C, strain bni1, stronger effect = lower value 0.993 | S. cerevisiae deletion strains, locus YNL298W, strain CLA4, stronger effect = lower value 0.998 | S. cerevisiae deletion strains, locus YNL307C, strain MCK1, stronger effect = lower value 1.01 | S. cerevisiae deletion strains, locus YNL322C, strain KRE1 (second series), stronger effect = lower value 1.02 | S. cerevisiae deletion strains, locus YNL322C, strain KRE1, stronger effect = lower value 0.971 | S. cerevisiae deletion strains, locus YNR049C, strain mso1, stronger effect = lower value 1.02 | S. cerevisiae deletion strains, locus YNR052C, strain pop2, stronger effect = lower value 0.996 | S. cerevisiae deletion strains, locus YOL006C, strain TOP1, stronger effect = lower value 0.935 | S. cerevisiae deletion strains, locus YOL012C, strain htz1 1.86 | S. cerevisiae deletion strains, locus YOL147C, strain pex11, stronger effect = lower value 0.992 | S. cerevisiae deletion strains, locus YOR001W, strain rrp6, stronger effect = lower value 0.993 | S. cerevisiae deletion strains, locus YOR061W, strain CKA2, stronger effect = lower value 0.964 | S. cerevisiae deletion strains, locus YOR069W, strain VPS5, stronger effect = lower value 1.01 | S. cerevisiae deletion strains, locus YOR070C, strain gyp1, stronger effect = lower value 1.02 | S. cerevisiae deletion strains, locus YOR080W, strain dia2, stronger effect = lower value 1.02 | S. cerevisiae deletion strains, locus YOR083W, strain WHI5, stronger effect = lower value 0.991 | S. cerevisiae deletion strains, locus YOR106W, strain vam3, stronger effect = lower value 1.01 | S. cerevisiae deletion strains, locus YOR136W, strain idh2, stronger effect = lower value 1 | S. cerevisiae deletion strains, locus YOR144C, strain elg1, stronger effect = lower value 0.981 | S. cerevisiae deletion strains, locus YOR184W, strain ser1, stronger effect = lower value 1.01 | S. cerevisiae deletion strains, locus YOR231W, strain MKK1, stronger effect = lower value 0.992 | S. cerevisiae deletion strains, locus YOR265W, strain rbl2, stronger effect = lower value 1.02 | S. cerevisiae deletion strains, locus YOR270C, strain vph1, stronger effect = lower value 1.03 | S. cerevisiae deletion strains, locus YOR290C, strain snf2, stronger effect = lower value 0.984 | S. cerevisiae deletion strains, locus YOR316C, strain cot1, stronger effect = lower value 0.981 | S. cerevisiae deletion strains, locus YPL051W, strain arl3, stronger effect = lower value 0.997 | S. cerevisiae deletion strains, locus YPL055C, strain LGE1, stronger effect = lower value 0.934 | S. cerevisiae deletion strains, locus YPL078C, strain atp4, stronger effect = lower value 0.996 | S. cerevisiae deletion strains, locus YPL106C, strain sse1, stronger effect = lower value 1.05 | S. cerevisiae deletion strains, locus YPL240C, strain hsp82, stronger effect = lower value 1 | S. cerevisiae deletion strains, locus YPL241C, strain CIN2, stronger effect = lower value 0.993 | S. cerevisiae deletion strains, locus YPL256C, strain CLN2, stronger effect = lower value 0.978 | S. cerevisiae deletion strains, locus YPR119W, strain clb2, stronger effect = lower value 0.999 | S. cerevisiae deletion strains, locus YPR141C, strain kar3, stronger effect = lower value 0.966 | S. cerevisiae deletion strains, locus YPR163C, strain tif3, stronger effect = lower value 1 | S. cerevisiae deletion strains, locus YPR167C, strain met16, stronger effect = lower value 0.982 | S. cerevisiae deletion strains, strain wtn01, stronger effect = lower value 0.982 | S. cerevisiae strains, strain wild type, stronger effect = lower value 0.984
